From the supplement of paper PMC6555819 come the findings set out here.

The assay deals with VDR:RXRa (NR concentration 270 nM, RXRa partner concentration 90 nM). As to the kind of experiment: PBM binding z-score (relative to random genomic background probes); higher = stronger binding; sequences stand for … in GC…GCGATTGACAGCGTAGAATGAAGG
On the procedure: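 Protein-binding microarray (Agilent 4x180K custom design, double-stranded 60-nt probes: 5' GC cap, 34-nt variable region, 24-nt constant primer region; full probe sequence given). Purified or IVT nuclear receptor:RXRα heterodimers (3:1 NR:RXRα, mostly 270:90 nM) or homodimers were incubated for 1 h in PBS with 2% milk and no ligand, then detected with Alexa488 antibodies. Fluorescence from o1-orientation probes (~5 replicates averaged) was converted to z-scores against 500 random hg19 background probes. Variable regions are seed direct-repeat (DR0–DR5) sites, all their single-nucleotide variants and half-site ablations.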
Turning to TGCATGAGGTTAAAGATCAGGGAACGTGGCGTCG, the PBM binding z-score amounted to 2.1.

In the case of GATGCAGGGTCAGCTAGAGGCCAGAGTATGGAAA, the PBM binding z-score was 3.11.

CCCACTGGGGCAGAAAGGTTACCATACCATCCGG yielded a PBM binding z-score of 0.905.

Take GCTTACGGGTCAAGGGTTATAGCATGAATAGAAT: the PBM binding z-score came out at 4.33.

Take TCTCGGAGGACACGAAAGGTCAAAGCTCGACATC: the PBM binding z-score was found to be 4.67.

Take CTTCAAAGTTCAAGGTAACGTAACAGAAAGCAGC: the PBM binding z-score stood at 3.51.

As for CAAACTAGGTCTCAGAGGTCAAAGTCCGTGCGTA, the PBM binding z-score was 5.82.

With GCTCGAAGGACAAGGTCAGAGCTTTGTCCGTAGA, the PBM binding z-score is 1.31.

ACTTACGGGTCAACGAGGATATAGCACGCGTATA showed a PBM binding z-score of 6.51.

In turn, CCTTACGGGTCACGAGGTTATAGCGCGACGAGCG yielded a PBM binding z-score of 4.99.

With ACTTACTGGTCAACGAGGTTATAGCACGCGTATA, the PBM binding z-score was determined as 5.15.

Sequence CCTTACGGGTCACTCACAGGTTATAGCATTTGGA returned a PBM binding z-score of 3.6.

With ATACCAAGGTGATCGTGCGGTCGTTGATACTAAC, the PBM binding z-score came to 0.18.

CCTAACGGGTCACTGACAGGTTATAGCATTTGGA displayed a PBM binding z-score of 3.21.

The sequence CCTAGCAGGCCATGGTCACTCAAGCATTTCGCTT returned a PBM binding z-score of -0.485.

For TCATATAGGTAAATGCTGGGTGAAAGTCCGATCT, the PBM binding z-score was found to be 0.641.

Consider CTCGAAAAGTCGGTTGAGGTGAGTATACGGATAA, for which the PBM binding z-score is -0.065.

Sequence CCAGACAGGGGAGAAGGTAACTCAGCCTCGATTA displayed a PBM binding z-score of -0.544.

TGAATGAGGTTAAAGATCAGCGAACGTGGCGTCG gave a PBM binding z-score of 1.75.

As for CCTTACGGGTCACGAAGTTATAGCACGACGAGCG, the PBM binding z-score was 3.91.

Regarding TCATATCGGTAAACAGGTGAAAGTCCGTAAGTTA, the PBM binding z-score amounted to 0.935.

TGAATTAGGTTAAAGATCAGGGAACGTGGCGTCG had a PBM binding z-score of 0.374.

For TAGCCAAGGTCATGCGGGCCAGTATAGTGTCGGC, the PBM binding z-score was 5.15.

On to AGAATGAGGCTAAGATCAGGGAAACAGAATACAT, for which the PBM binding z-score was -0.231.

As to ATCTCTAGCTAAAAGTTCAGTGAATCCCGAGGAT, the PBM binding z-score stood at 0.955.

TCTATTAGTTGAAGGGCAACCCACGAGTCCGTTT showed a PBM binding z-score of 1.1.

Regarding GGAACGACGGCAAAGTTGATAGCATCTGTCGACG, the PBM binding z-score is -0.538.

For ATATGTAGATTAGCTGGGGTCATTCAGACTAGGC, the PBM binding z-score is 4.91.

TCTGCTAGGTCAGTTGGTTAGCTAACGAGCTGCC yielded a PBM binding z-score of 0.227.

CATACAGGGTCAGCTAGGCAAGAGTAGGGACGGC: the PBM binding z-score is 2.53.

AGAATGAGGTTATACGTAGATCAGGGCAGAAAGT registered a PBM binding z-score of 1.67.

ACAGACAGGTGATGAAGGTAACTCAAGCTATCAT: the PBM binding z-score turned out to be 0.0355.

Sequence TCTAGTTGGTCACGGAGGTCACGCACGACGGGTA returned a PBM binding z-score of 5.99.

GCTGCTAGGTCAACTGATGGTCTGCTAAAGCTCG yielded a PBM binding z-score of 1.29.

TCGATTAGGTTAGGGGCATTCAGAATGGCGTCGA registered a PBM binding z-score of 0.781.

In the case of CCTAGTTGCTCAGGAGGTCACACACCGGATATGA, the PBM binding z-score came out at 3.76.

TAGCCTAGGTCATGCGGGCTAGTATAGTGTCGGC: the PBM binding z-score came out at 2.11.

Turning to CGTCCATGGTCAAAGGTCAGTGAAGAGATGACGG, the PBM binding z-score worked out at 3.39.

CAAACTAGGTAACAGAGGTCAAAGTCCGTGCGTA registered a PBM binding z-score of 5.87.

Turning to TCTGCTAGGGCAACGATGGTCAGCTAATCTGCTA, the PBM binding z-score was -0.552.
